# About 3,000 (1%) of roughly 290,000 compounds were called active. Shown is part of a subset that was picked to be rich in actives. Unmarked numbers belong to inactive results. Rule as the data show it: active = inhibition mostly above about 36% (no sharp cut-off); inactive = mostly below about 34%.
# Assay: NOD1 signaling inhibitors, primary screen, cell-based, luminescence, uHTS (AID 1578);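 also: HEK-293T reporter cells stimulated with the NOD1 agonist gamma-tri-DAP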
# Conditions: NOD1-driven NF-kB luciferase reporter cells, at 4 µM, stronger effect = higher value
row,SMILES,inhibition
1,C=CCNC(=O)COc1ccc(Oc2ccccc2)cc1,52.1% (active)
2,CCOc1ccccc1NC(=S)NC(=O)C1CC1,65.9% (active)
3,O=c1c2c3c(sc2nc2n1CCC2)CCCCC3,-41%
4,Cc1ccc(N(NC(=O)C(O)(c2ccccc2)c2ccccc2)C(=O)CCl)cc1,87.3% (active)
5,CCCCN(Cc1ccccc1)c1ncnc2nc[nH]c12,-41%
6,COc1ccc(NS(=O)(=O)c2ccc(-c3coc(C)n3)cc2)cc1,5.2%
7,COc1cccc(NC(=O)Cc2ccc3ccccc3c2)c1,15.2%
8,CC(/C=N/n1cnnc1)=C\c1ccccc1,-1%
9,O=c1[nH]nc(SCCS(=O)(=O)c2ccc(F)cc2)n1-c1ccccc1,-11.2%
10,Clc1ccccc1-c1ccc(CN2CCN(c3ccccc3)CC2)o1,7.9%
11,O=C(COC(=O)c1cc([N+](=O)[O-])ccc1Cl)NC1CCCC1,1.2%
12,O=[N+]([O-])c1cc(CN2CCCC2)c2cccnc2c1O,2.2%
13,CCSc1nc2ccccc2n1CCOc1ccccc1,-22.7%
14,COc1cc2c(c(O)c1OC)-c1c(cc(OC)c(OC)c1OC)C[C@@H](C)[C@@H](C)C2,1.8%
15,COc1ccc2cc(C#N)c(N3CCOCC3)nc2c1,2.7%
16,COc1ccc(S(=O)(=O)N2CCc3ccccc32)cc1C(=O)OCC(=O)c1c(N)n(C)c(=O)n(C)c1=O,-11.1%
17,COC(=O)c1cc(N=Nc2sc(N)nc2C)cc(C(=O)OC)c1,-4.7%
18,COc1ccc(-c2nc3ccccc3s2)cc1,-35.3%
19,CCN(CC)S(=O)(=O)c1cc(NC(=O)Cn2cnc3ccccc3c2=O)ccc1C,-1.6%
20,CC(=O)c1c(C)[nH]c(C(=O)Nc2ccccc2Cl)c1C,-16.6%
21,NCCN1C(=O)S/C(=C\c2ccc3c(c2)OCO3)C1=O,27.3% (active)
22,O=S(=O)(N/N=C\c1c(F)cccc1Cl)c1ccc(Cl)cc1,-0.4%
23,CNC(=O)COC(=O)c1ccccc1Nc1ccccc1,-60.3%

row,SMILES,inhibition
1,N#C/C(=C(/O)COC(=O)CCCNC(=O)c1ccc(Cl)cc1)c1nc2ccccc2[nH]1,86.4% (active)
2,CC(OC(=O)c1ccco1)C(=O)Nc1ccc(Cl)cn1 (stereo not given),-26.7%
3,Cc1c(CCOC(=O)c2cc([N+](=O)[O-])cc([N+](=O)[O-])c2)sc[n+]1CC(=O)c1ccccc1,-27.6%
4,NC(=Nc1ccc(Cl)cc1)c1ccccc1,-49%
5,CC1=NN(c2cccc(C(=O)O)c2)C(=O)/C1=C\C=C/c1ccccc1,58.9% (active)
6,Cc1cc(C)n2nc(SCc3cccc(S(=O)(=O)N(C)C)c3)nc2n1,7.2%
7,CCOC(=O)N1CCC(NC(=S)Nc2ccc3nc(N4CCN(C)CC4)cc(C)c3c2)CC1,3.9%
8,CCSC1=C(C#N)C(=O)n2c1cc1c2CCCC1,67% (active)
9,COC(=O)c1cccc(NC(=O)C2COc3ccccc3O2)c1 (stereo not given),-42.9%
10,COc1ccc(Br)cc1CNC(=O)CN1C(=O)C(c2ccccc2)Oc2cccnc21 (stereo not given),18.1%
11,NC(=O)Nc1ccc(Cl)cc1,0.2%
12,Cc1c(C#N)c(NC(=O)CCl)n(Cc2ccc(F)cc2)c1C,94.1% (active)
13,Cc1nc(N2CCN(c3ccccn3)CC2)c2c(C)c(C(=O)Nc3ccc(F)cc3F)sc2n1,12.3%
14,COc1ccccc1COC(=O)Nc1c(C)nn(C)c1Cl,10.8%
15,Cc1cccc2sc(NC(=O)CSc3cn[nH]n3)nc12,19%
16,CC1CN(S(=O)(=O)c2ccccc2)CC(C)O1 (stereo not given),-8.4%
17,Oc1ccc(NC(=S)N=Nc2c(O)[nH]c3ccccc23)cc1,-25.5%
18,COC(=O)CCC(=O)NNC(=O)C1CC1(c1ccccc1)c1ccccc1 (stereo not given),0.4%
19,COc1ccc(NC(=O)CN2C(=O)NC(C)(c3ccccc3)C2=O)cc1Cl (stereo not given),-50.5%
20,COc1ccc(-c2nc(CN3CCN(c4ccccc4OC)CC3)c(C)o2)cc1,-31.1%
21,Cc1cnc(NC(=O)c2sc3ccccc3c2Cl)s1,105% (active)
22,O=C(N/N=C/c1ccncc1)c1cc2ccccc2cc1O,11.3%

# — PubChem BioAssay AID1578 (Sanford-Burnham Center for Chemical Genomics, 2009)
